Data published in PubChem BioAssay (EPA / NIEHS).
Inconclusive results are not listed. Active and inactive are the calls of the source. How the source made its calls, unless noted: active means hit-call score of the fitted dose curve at least 0.9, where 1 is the maximum; inconclusive means response in the unintended direction; inactive means score below 0.9.

Legend:
[1] = ATG_TCF_b_cat_CIS: Attagene CIS-FACTORIAL HepG2 Assay for human T-Cell-Factor with beta-catenin (TCF/b-cat) (AID 2282965; active means hit-call score of the fitted dose curve at least 0.9, where 1 is the maximum; inactive means score below 0.9); settings: HepG2 TCF/beta-catenin cis-reporter transcription, actives raise or lower the signal
How it was run: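 Endogenous transcription factor activity is captured through cis-promoter reporter constructs transiently introduced into human HepG2 liver cells. Induced reporter mRNA is measured after 24 h and fitted bidirectionally relative to DMSO.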

[2] = ATG_TAL_CIS: Attagene CIS-FACTORIAL HepG2 Assay for human TAL Basal Promoter (AID 2282966; active means hit-call score of the fitted dose curve at least 0.9, where 1 is the maximum; inactive means score below 0.9;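 further: background control endpoint measuring basal TAL promoter reporter mRNA not a specific factor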); settings: HepG2 Attagene cis-factorial TAL promoter reporter; actives raise or lower the signal
How it was run: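 Basal-promoter background-control endpoint from a multiplexed HepG2 reporter panel. Cells were exposed 24 h, then reporter mRNA was read by RT-PCR/CE fluorescence and fitted in both directions relative to DMSO.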

[3] = ATG_TGFb_CIS: Attagene CIS-FACTORIAL HepG2 Assay for human Transforming Growth Factor (TGF) (AID 2282967; active means hit-call score of the fitted dose curve at least 0.9, where 1 is the maximum; inactive means score below 0.9); settings: HepG2 Attagene CIS TGFb reporter, mRNA transcription; actives raise or lower the signal
How it was run: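 Transient MRTU transfection of HepG2 (FuGene 6). Dose 24 h. TriZol RNA, oligo(dT) RT, PCR, 6-FAM primer extension, HpaI cut, CE. Bidirectional fit, DMSO = baseline.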

[4] = biological target: Estrogen receptor (Homo sapiens) (UniProt P03372); assay: ATG_ERa_TRANS: Attagene TRANS-FACTORIAL HepG2 Assay for human Estrogen Receptor alpha (ERa) (AID 2282970); settings: HepG2 Attagene TRANS ERa GAL4 reporter, mRNA
Chain of Estrogen receptor (Homo sapiens) (P03372 whole entry, looked up, the tested form may be a part): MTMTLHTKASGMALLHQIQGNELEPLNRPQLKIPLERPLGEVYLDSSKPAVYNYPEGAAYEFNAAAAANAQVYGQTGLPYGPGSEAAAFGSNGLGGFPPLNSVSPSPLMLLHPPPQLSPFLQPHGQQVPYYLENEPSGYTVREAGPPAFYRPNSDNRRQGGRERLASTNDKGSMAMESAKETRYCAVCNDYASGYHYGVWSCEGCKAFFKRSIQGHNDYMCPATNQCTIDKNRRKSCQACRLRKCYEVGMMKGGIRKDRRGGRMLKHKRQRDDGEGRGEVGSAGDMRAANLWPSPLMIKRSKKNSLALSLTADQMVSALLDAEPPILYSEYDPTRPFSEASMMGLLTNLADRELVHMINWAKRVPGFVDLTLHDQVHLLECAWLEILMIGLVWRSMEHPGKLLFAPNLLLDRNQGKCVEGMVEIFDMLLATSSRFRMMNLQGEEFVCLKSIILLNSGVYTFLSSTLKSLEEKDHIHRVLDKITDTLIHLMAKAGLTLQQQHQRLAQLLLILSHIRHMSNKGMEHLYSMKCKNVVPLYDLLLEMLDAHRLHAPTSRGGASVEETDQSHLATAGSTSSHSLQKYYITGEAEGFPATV
How it was run: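 Gal4-fusion ERa transactivation, measured as reporter transcript level in transiently transfected HepG2 cells. Exposure 24 h; RT-PCR plus capillary electrophoresis with fluorescence detection.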

[5] = biological target: Steroid hormone receptor ERR1 (Homo sapiens) (UniProt P11474); assay: ATG_ERRa_TRANS: Attagene TRANS-FACTORIAL HepG2 Assay for human Estrogen-Related Receptor alpha (ERRa) (AID 2282971); settings: HepG2 Attagene TRANS reporter, ERRa transactivation
How it was run: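 HepG2 cells transiently transfected with GAL4-UAS reporter units and chimeric NR-Gal4 constructs; after 24 hour compound incubation, reporter mRNA quantified by RT-PCR, fluorescent labelling and capillary electrophoresis, gain of signal versus DMSO.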

[6] = biological target: X-box-binding protein 1 (Homo sapiens) (UniProt P17861); assay: ATG_Xbp1_CIS: Attagene CIS-FACTORIAL HepG2 Assay for human X-box Binding Protein 1 (XBP1) (AID 2282972; active means hit-call score of the fitted dose curve at least 0.9, where 1 is the maximum; inactive means score below 0.9); settings: HepG2 XBP1 cis-element reporter, Attagene multiplex; actives raise or lower the signal
Chain of X-box-binding protein 1 (Homo sapiens) (P17861 whole entry, looked up): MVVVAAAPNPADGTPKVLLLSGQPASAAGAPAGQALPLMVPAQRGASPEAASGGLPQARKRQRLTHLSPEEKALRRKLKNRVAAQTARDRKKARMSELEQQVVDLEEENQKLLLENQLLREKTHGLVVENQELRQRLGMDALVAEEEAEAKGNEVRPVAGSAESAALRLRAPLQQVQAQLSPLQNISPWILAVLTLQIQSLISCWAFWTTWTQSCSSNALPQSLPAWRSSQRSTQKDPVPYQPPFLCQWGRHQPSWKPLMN
How it was run: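 Changes in reporter transcript abundance, read by RT-PCR and capillary electrophoresis, reflect endogenous transcription factor activity. Transfected HepG2 cells received compound for 24 hours; DMSO defined baseline for bidirectional analysis.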

[7] = ATG_M_19_TRANS: Attagene TRANS-FACTORIAL HepG2 Assay for M19 Transcription Factor (Internal Marker) (AID 2282974); settings: HepG2 Attagene TRANS-FACTORIAL M19 internal marker reporter
How it was run: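 Gain-of-signal in reporter mRNA, relative to DMSO, was scored from capillary electrophoresis fluorescence. HepG2 cells carried transiently transfected multiple reporter transcription units and were incubated with test chemicals for 24 h.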

[8] = ATG_GAL4_TRANS: Attagene TRANS-FACTORIAL HepG2 Assay for GAL4 (Internal Marker) (AID 2282976); settings: HepG2 Attagene TRANS GAL4 internal marker reporter
How it was run: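 Background-control readout: GAL4-UAS reporter transcript in transiently transfected HepG2 cells after 24 h compound exposure. Measured by RT-PCR, 6-FAM primer extension, HpaI digest and capillary electrophoresis; gain-of-signal fit versus DMSO.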

[9] = biological target: Bile acid receptor (Homo sapiens) (UniProt Q96RI1); assay: ATG_FXR_TRANS: Attagene TRANS-FACTORIAL HepG2 Assay for Farnesoid X Receptor (FXR) (AID 2282979); settings: HepG2 Attagene TRANS FXR-GAL4 reporter transcription;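 further: hits raise reporter mRNA above DMSO so AC50 marks FXR activation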
Chain of Bile acid receptor (Homo sapiens) (Q96RI1 whole entry, looked up, the tested form may be a part): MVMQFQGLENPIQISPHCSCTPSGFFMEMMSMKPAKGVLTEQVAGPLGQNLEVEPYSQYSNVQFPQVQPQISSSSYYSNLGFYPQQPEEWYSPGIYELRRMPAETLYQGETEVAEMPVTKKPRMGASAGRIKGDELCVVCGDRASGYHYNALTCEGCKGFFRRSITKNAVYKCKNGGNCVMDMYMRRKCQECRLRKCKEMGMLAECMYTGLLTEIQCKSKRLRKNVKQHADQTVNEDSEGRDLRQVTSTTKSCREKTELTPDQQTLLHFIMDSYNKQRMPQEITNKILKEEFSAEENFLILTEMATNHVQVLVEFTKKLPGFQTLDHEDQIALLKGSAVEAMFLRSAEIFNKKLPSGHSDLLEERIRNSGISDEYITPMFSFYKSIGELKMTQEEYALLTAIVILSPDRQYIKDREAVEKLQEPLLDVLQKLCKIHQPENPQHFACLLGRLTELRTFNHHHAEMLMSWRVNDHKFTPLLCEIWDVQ
How it was run: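 HepG2 cells were transiently transfected with GAL4-UAS reporters driven by chimeric NR-Gal4 proteins and dosed for 24 h. Reporter mRNA was quantified by RT-PCR, fluorescent labelling, HpaI digestion and capillary electrophoresis, with gain of signal scored versus DMSO.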

[10] = biological target: Hepatocyte nuclear factor 4-alpha (Homo sapiens) (UniProt P41235); assay: ATG_HNF4a_TRANS: Attagene TRANS-FACTORIAL HepG2 Assay for human Hepatocyte Nuclear Factor 4 alpha (HNF4a) (AID 2282982); settings: HepG2 HNF4a transactivation reporter, mRNA readout
Chain of Hepatocyte nuclear factor 4-alpha (Homo sapiens) (P41235 whole entry, looked up, the tested form may be a part): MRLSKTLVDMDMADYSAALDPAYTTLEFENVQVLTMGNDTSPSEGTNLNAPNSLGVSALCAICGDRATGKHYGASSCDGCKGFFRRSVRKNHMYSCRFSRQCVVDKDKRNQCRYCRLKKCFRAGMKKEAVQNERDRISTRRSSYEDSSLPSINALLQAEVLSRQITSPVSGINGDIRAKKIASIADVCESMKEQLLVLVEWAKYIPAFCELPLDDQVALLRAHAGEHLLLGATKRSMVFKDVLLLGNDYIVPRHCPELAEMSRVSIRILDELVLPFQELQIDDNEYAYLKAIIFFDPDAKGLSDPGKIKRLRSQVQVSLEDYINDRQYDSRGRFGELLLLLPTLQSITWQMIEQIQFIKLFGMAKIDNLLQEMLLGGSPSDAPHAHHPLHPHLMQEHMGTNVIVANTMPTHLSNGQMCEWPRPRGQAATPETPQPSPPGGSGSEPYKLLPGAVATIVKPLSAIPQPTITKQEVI
How it was run: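 Activity of an exogenous HNF4a–Gal4 fusion scored as induced GAL4-UAS reporter transcripts after 24 h chemical exposure of transfected human HepG2 cells. Read-out via RT-PCR with 6-FAM labelling and capillary electrophoresis; rise over DMSO baseline.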

[11] = biological target: Transcriptional activator Myb (Homo sapiens) (UniProt P10242); assay: ATG_Myb_CIS: Attagene CIS-FACTORIAL HepG2 Assay for human Myeloblastosis (Myb) Proto-Oncogene Transcription Factor (AID 2282986; active means hit-call score of the fitted dose curve at least 0.9, where 1 is the maximum; inactive means score below 0.9); settings: HepG2 Attagene CIS-FACTORIAL Myb reporter transcription; actives raise or lower the signal
Chain of Transcriptional activator Myb (Homo sapiens) (P10242 whole entry, looked up): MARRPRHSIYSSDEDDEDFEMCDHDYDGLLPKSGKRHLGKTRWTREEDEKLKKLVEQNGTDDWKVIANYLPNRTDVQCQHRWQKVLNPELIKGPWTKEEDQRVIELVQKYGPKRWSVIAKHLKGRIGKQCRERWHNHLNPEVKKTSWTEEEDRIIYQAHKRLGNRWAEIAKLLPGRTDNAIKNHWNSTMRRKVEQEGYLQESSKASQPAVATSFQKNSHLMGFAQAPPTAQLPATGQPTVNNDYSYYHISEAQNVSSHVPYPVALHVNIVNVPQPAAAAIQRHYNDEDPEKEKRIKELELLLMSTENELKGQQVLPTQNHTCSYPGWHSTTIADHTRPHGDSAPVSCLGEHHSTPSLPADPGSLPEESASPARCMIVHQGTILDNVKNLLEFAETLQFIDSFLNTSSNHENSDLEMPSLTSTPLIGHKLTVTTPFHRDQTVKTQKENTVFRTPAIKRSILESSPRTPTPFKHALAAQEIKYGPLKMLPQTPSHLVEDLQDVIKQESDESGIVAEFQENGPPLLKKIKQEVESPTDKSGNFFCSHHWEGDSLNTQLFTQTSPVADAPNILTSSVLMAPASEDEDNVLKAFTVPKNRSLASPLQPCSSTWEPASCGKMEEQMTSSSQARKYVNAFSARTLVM
How it was run: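 Multiplexed cis-reporter system in HepG2: transient transfection, 24 h treatment, mRNA readout by RT-PCR and capillary electrophoresis. Both increases and decreases are scored versus DMSO negative control.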

[12] = biological target: Glucocorticoid receptor (Homo sapiens) (UniProt P04150); assay: ATG_GR_TRANS: Attagene TRANS-FACTORIAL HepG2 Assay for human Glucocorticoid Receptor (GR) (AID 2282978); settings: HepG2 Attagene TRANS GR reporter, mRNA transcription;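 further: activators score as hits since higher reporter transcript over DMSO is fitted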
Chain of Glucocorticoid receptor (Homo sapiens) (P04150 whole entry, looked up, the tested form may be a part): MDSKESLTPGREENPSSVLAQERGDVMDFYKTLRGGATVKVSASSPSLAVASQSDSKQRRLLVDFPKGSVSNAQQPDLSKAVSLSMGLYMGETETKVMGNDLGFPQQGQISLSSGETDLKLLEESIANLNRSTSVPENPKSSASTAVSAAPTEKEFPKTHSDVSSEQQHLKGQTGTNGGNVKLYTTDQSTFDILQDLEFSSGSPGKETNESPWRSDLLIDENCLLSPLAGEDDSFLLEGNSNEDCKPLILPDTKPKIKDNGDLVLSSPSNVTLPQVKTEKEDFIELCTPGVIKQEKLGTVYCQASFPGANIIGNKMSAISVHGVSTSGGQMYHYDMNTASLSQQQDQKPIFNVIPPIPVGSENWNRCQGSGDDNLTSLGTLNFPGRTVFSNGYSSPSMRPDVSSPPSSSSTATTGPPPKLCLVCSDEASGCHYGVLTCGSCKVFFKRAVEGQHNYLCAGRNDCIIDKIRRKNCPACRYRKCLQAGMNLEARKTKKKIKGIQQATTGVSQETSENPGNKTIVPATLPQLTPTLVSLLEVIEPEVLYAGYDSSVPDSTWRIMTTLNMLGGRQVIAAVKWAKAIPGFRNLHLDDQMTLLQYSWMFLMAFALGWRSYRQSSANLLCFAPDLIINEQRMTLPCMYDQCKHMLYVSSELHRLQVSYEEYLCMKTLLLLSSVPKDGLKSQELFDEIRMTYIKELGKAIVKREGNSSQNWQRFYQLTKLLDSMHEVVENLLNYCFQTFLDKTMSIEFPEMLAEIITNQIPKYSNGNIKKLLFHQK
How it was run: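 HepG2 transient transfection, multiple reporter units, GAL4-UAS under NR-GAL4 chimera control. 24 h treatment. Reporter mRNA by RT-PCR/CE fluorescence, DMSO as negative control.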

[13] = biological target: Oxysterols receptor LXR-alpha (Homo sapiens) (UniProt Q13133); assay: ATG_LXRa_TRANS: Attagene TRANS-FACTORIAL HepG2 Assay for human Liver X Receptor alpha (LXRa) (AID 2282980); settings: HepG2 Attagene TRANS reporter, LXRa transactivation
Chain of Oxysterols receptor LXR-alpha (Homo sapiens) (Q13133 whole entry, looked up, the tested form may be a part): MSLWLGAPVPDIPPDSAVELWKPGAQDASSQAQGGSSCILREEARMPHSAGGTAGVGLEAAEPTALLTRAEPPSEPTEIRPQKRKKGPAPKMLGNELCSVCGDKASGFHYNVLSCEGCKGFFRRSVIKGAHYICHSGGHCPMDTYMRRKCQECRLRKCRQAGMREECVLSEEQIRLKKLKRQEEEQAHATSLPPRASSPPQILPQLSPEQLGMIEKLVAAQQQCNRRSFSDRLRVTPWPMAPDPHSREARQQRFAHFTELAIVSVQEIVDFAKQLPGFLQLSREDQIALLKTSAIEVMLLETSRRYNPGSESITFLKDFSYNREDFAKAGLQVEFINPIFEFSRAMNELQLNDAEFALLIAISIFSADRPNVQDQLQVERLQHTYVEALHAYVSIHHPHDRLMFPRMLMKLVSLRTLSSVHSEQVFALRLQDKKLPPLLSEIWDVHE
How it was run: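 HepG2 cells transiently transfected with GAL4-UAS reporter units for chimeric NR-Gal4 proteins, exposed to chemicals for 24 h. Reporter mRNA quantified by RT-PCR and capillary electrophoresis; gain of signal fitted relative to DMSO.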

[14] = ATG_M_06_TRANS: Attagene TRANS-FACTORIAL HepG2 Assay for M06 Transcription Factor (Internal Marker) (AID 2282983); settings: HepG2 Attagene TRANS M06 internal marker reporter
How it was run: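 mRNA levels of a reporter transcript, quantified as FAM fluorescence on capillary electrophoresis, served as readout. HepG2 cells expressing exogenous GAL4-chimera reporter constructs were exposed for 24 h. Gain of signal over DMSO was evaluated.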

[15] = biological target: Oxysterols receptor LXR-beta (Homo sapiens) (UniProt P55055); assay: ATG_LXRb_TRANS: Attagene TRANS-FACTORIAL HepG2 Assay for human Liver X Receptor beta (LXRb) (AID 2282981); settings: HepG2 Attagene TRANS GAL4-LXRb reporter, mRNA
Chain of Oxysterols receptor LXR-beta (Homo sapiens) (P55055 whole entry, looked up, the tested form may be a part): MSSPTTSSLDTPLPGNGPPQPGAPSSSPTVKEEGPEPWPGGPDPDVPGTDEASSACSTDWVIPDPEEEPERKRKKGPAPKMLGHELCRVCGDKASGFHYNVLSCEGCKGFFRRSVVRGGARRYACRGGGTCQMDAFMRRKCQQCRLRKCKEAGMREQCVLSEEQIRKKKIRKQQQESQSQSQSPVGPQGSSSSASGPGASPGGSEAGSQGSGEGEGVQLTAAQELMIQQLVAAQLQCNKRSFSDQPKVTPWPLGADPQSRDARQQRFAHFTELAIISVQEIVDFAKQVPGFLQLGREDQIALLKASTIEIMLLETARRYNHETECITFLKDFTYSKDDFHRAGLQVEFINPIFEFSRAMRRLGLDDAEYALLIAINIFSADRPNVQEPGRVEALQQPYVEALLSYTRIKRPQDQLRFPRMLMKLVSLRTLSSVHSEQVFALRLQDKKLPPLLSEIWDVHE
How it was run: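 After 24 h chemical treatment of transfected HepG2 cells carrying exogenous NR-Gal4 chimeras, reporter mRNA was quantified by fluorescent RT-PCR and capillary electrophoresis; activity taken as increase over DMSO controls.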

[16] = ATG_M_32_TRANS: Attagene TRANS-FACTORIAL HepG2 Assay for M32 Transcription Factor (Internal Marker) (AID 2282984); settings: HepG2 Attagene TRANS M32 internal marker reporter
How it was run: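 Internal background reporter in transfected HepG2: after 24 h chemical exposure, RNA reverse-transcribed, reporter cDNA amplified, fluorescently labelled and HpaI-cut, then sized by capillary electrophoresis. Gain of signal fitted against DMSO control.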

[17] = biological target: Nuclear receptor subfamily 4 group A member 2 (Homo sapiens) (UniProt P43354); assay: ATG_NURR1_TRANS: Attagene TRANS-FACTORIAL HepG2 Assay for human Nuclear Receptor Related Protein 1 (NURR1) (AID 2282985); settings: HepG2 Attagene TRANS reporter, mRNA readout
Chain of Nuclear receptor subfamily 4 group A member 2 (Homo sapiens) (P43354 whole entry, looked up, the tested form may be a part): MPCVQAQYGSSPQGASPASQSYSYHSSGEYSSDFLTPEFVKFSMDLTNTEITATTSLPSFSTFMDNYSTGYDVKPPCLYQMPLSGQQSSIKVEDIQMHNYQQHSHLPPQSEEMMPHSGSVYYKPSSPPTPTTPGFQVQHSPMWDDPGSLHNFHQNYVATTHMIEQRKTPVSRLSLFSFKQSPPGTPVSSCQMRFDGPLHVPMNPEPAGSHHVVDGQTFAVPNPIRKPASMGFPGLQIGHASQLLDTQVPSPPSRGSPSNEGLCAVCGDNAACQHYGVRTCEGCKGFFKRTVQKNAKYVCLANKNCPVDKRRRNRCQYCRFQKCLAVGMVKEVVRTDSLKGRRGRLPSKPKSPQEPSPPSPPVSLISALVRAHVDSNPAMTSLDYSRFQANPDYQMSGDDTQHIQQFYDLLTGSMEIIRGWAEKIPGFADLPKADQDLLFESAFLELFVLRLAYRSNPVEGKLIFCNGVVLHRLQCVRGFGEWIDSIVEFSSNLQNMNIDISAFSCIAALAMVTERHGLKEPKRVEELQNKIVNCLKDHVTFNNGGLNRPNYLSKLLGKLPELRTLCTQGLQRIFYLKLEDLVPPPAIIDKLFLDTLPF
How it was run: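 Reporter transcript induction, measured by RT-PCR with fluorescent labelling, HpaI digestion and capillary electrophoresis, after 24 hr dosing of human HepG2 cells transiently expressing an exogenous NR-Gal4 fusion with GAL4-UAS-driven reporters; DMSO as baseline.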

Measured: AC50

C=CCCCCCCCCOC(C)=O
not listed: [12] | [13] | [14] | [15] | [16] | [17]
inactive: all other assays above

CC(C)C(=O)OCCOc1ccccc1
inactive: [1] | [2] | [3] | [6] | [7] | [12] | [13] | [14] | [11]

CCc1cccc(CC)c1
not listed: [5] | [7] | [10] | [15] | [16] | [17]
inactive: all other assays above

CC(C)CO
active: [3] 0.224 µM
not listed: [5] | [7] | [9] | [13] | [17]
inactive: all other assays above

C=CCNCC=C
not listed: [5] | [8] | [9] | [14] | [15] | [16]
inactive: all other assays above

COc1ccc(C(=O)c2ccccc2)c(O)c1
active: [3] 156 µM | [4] 6.43 µM
not listed: [5] | [10] | [13]
inactive: all other assays above

C1CCSC1
not listed: [4] | [7] | [8] | [12]
inactive: all other assays above

CCc1occc(=O)c1O
not listed: [5] | [7] | [10] | [12] | [13] | [15] | [17]
inactive: all other assays above

C=C1C[C@H]2[C@@H]3C=C(C)C4=CC(=O)CC[C@]4(C)[C@H]3CC[C@]2(C)[C@@]1(OC(C)=O)C(C)=O
active: [1] 18.9 µM | [2] 52.8 µM | [6] 88 µM | [12] 0.0106 µM | [13] 16.6 µM
not listed: [4] | [5] | [9] | [10]
inactive: all other assays above

CCC(C)C(=O)OCCc1ccccc1 (stereo unspecified)
not listed: [5] | [7] | [8] | [12] | [13] | [16] | [17]
inactive: all other assays above

Nc1ccc(C(=O)O)cc1
inactive: [1] | [2] | [3] | [4] | [7] | [8] | [10] | [16] | [17]

CCOC(=O)c1ccccc1C
inactive: [1] | [2] | [3] | [6] | [15] | [14] | [11]

CCN1CN(CC)CN(CC)C1
active: [1] 132 µM
inactive: [2] | [3] | [4] | [7] | [9] | [13] | [15] | [17]

CCOB(OCC)OCC
inactive: [1] | [2] | [3] | [6] | [7] | [9] | [14] | [16] | [11]

COc1ccc(-c2coc3cc(O)cc(O)c3c2=O)cc1
active: [4] 0.432 µM
not listed: [5] | [6] | [9] | [17]
inactive: all other assays above

CCCCCCC=O
active: [4] 19 µM
inactive: [1] | [2] | [3] | [6] | [7] | [12] | [15] | [16]

CC(=O)C(C)C
not listed: [5] | [9] | [11] | [14] | [17]
inactive: all other assays above

CC/C=C\C/C=C\C/C=C\CCCCCCCC(=O)OC
active: [1] 64.9 µM | [3] 100 µM
not listed: [5] | [13] | [14] | [15]
inactive: all other assays above
